Data published in PubChem BioAssay (NCI).
This is part of a sample that, as a whole, favours compounds with a hit. Of some 83,000 tested, about 20% had one in any assay.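 Assay: single dose, 48 h. Readout: percent growth (0 = no net growth; negative = cell death). Active: <10.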 Unmarked numbers belong to inactive results. Calls of active or inactive are those of the source.

Tests used:
Test in all cases: NCI-60 one-dose screen, 48 h (100 = growth as untreated, 0 = no growth, -100 = all killed)
Conditions in all cases: 10 µM unless noted
NCI-H23 lung = test system: NCI-H23 lung
NCI-H226 lung = test system: NCI-H226 lung
NCI-H322M lung = test system: NCI-H322M lung
HOP-62 NSCLC = test system: HOP-62 NSCLC
NCI-H460 lung = test system: NCI-H460 lung
HOP-92 NSCLC = test system: HOP-92 NSCLC
NCI-H522 lung = test system: NCI-H522 lung
A549/ATCC NSCLC = test system: A549/ATCC NSCLC
786-0 renal = test system: 786-0 renal
COLO 205 colon = test system: COLO 205 colon
DU-145 prostate = test system: DU-145 prostate
K-562 leukemia = test system: K-562 leukemia
MALME-3M melanoma = test system: MALME-3M melanoma
MDA-MB-231 breast = test system: MDA-MB-231 breast
RXF 393 renal = test system: RXF 393 renal
SF-268 CNS = test system: SF-268 CNS
SF-295 CNS = test system: SF-295 CNS
SF-539 CNS = test system: SF-539 CNS
UACC-257 melanoma = test system: UACC-257 melanoma
M14 melanoma = test system: M14 melanoma

SMILES	growth (NCI-H23 lung)	growth (NCI-H226 lung)	growth (NCI-H322M lung)	growth (HOP-62 NSCLC)	growth (NCI-H460 lung)	growth (HOP-92 NSCLC)	growth (NCI-H522 lung)	growth (A549/ATCC NSCLC)	growth (786-0 renal)	growth (COLO 205 colon)	growth (DU-145 prostate)	growth (K-562 leukemia)	growth (MALME-3M melanoma)	growth (MDA-MB-231 breast)	growth (RXF 393 renal)	growth (SF-268 CNS)	growth (SF-295 CNS)	growth (SF-539 CNS)	growth (UACC-257 melanoma)	growth (M14 melanoma)
Nc1cc(Cl)cc2cccnc12	88.6%	81.4%	116%	95.5%	112%	102%	96.7%	111%	109%	124%	109%	98.1%	122%	95.8%	112%	88%	114%	98%	127%	115%
CCN(CC)CCCCCCNc1cccc2cc(Br)cnc12	85.7%	108%	94.3%	118%	87.3%	71.6%	26.7%	97.8%	92.8%	89.9%	91.4%	-27.8% (active)	47.9%	67.9%	91%	74.9%	84.8%	94.4%	80.7%	50.1%
O=C(CCCSc1nc(-c2ccccc2)cc(-c2ccccc2)n1)NO	-2.58% (active)	-6.97% (active)	12.6%	-8.18% (active)	6.46% (active)	-3.2% (active)	-9.12% (active)	-1.91% (active)	7.15% (active)	-14% (active)	13.3%	6.51% (active)	7.62% (active)	19.8%	-21.7% (active)	0.164% (active)	4.39% (active)	6.64% (active)	-2.82% (active)	5.46% (active)
COc1ccc(C(C(=O)O)c2ccc(OC)cc2)cc1	113%	104%	121%	112%	117%	106%	106%	116%	107%	117%	105%	105%	128%	120%	128%	103%	104%	105%	110%	114%
C[C@@H]1C[C@H]2C(=O)O[C@@H](C)[C@H](NC(=O)[C@H](Cc3cc(F)cc(F)c3)NC(=O)Nc3ccc(C4CC4)cc3F)C(=O)N3CCC[C@H]3C(=O)N3CCCC[C@H]3C(=O)N[C@@H](C)C(=O)N2C1	28.7%	19.8%	45.4%	27.8%	13.6%	3.54% (active)	19.4%	18.3%	20%	-33.2% (active)	21.8%	17.5%	18.5%	-14.4% (active)	-1.09% (active)	22.5%	-1.67% (active)	24.7%	6.5% (active)	10.7%
O=C(Nc1cccc2ccccc12)c1cc2ccccc2cc1O	8.03% (active)	12.5%	-4.28% (active)	12.5%	7.16% (active)	-22% (active)	9.44% (active)	11.3%	22.2%	112%	25.7%	14.7%	-12.3% (active)	-22.1% (active)	22.7%	23.8%	6.2% (active)	17.7%	5.69% (active)	32.2%
C[C@]12CCc3c(ccc4cc(O)ccc34)[C@@H]1CC[C@H]2O	95.7%	91.9%	105%	103%	102%	84.1%	88.3%	108%	104%	108%	104%	94.9%	101%	88.3%	97.2%	91.4%	84.9%	91%	102%	101%
O=C(Nc1cc(-c2cccnc2)nc(NCCCN2CCOCC2)n1)c1cc(Br)cc(C(F)(F)F)c1	80.9%	73.8%	58.2%	69.4%	56%	34.6%	60.2%	67.9%	51.8%	1.11% (active)	82.6%	8.84% (active)	-7.83% (active)	32.7%	52.8%	60.9%	-22.8% (active)	66.5%	-27.1% (active)	-72.1% (active)
CCOC(=O)c1nn(C2CCCCO2)c2ccc(NC(=O)CSc3nc4ccccc4c(=O)[nH]3)cc12 (stereo not given)	102%	97.6%	92.5%	88.2%	98.9%	92.5%	100%	99.4%	91%	126%	102%	99.4%	103%	79.9%	71.8%	90.1%	97.6%	82.4%	102%	100%
O=C(Oc1ccc(Cl)cc1[N+](=O)[O-])Oc1ccc(Cl)cc1[N+](=O)[O-]	105%	117%	122%	113%	111%	93.4%	104%	99.2%	119%	122%	116%	90.2%	135%	126%	124%	105%	119%	109%	107%	109%
C#CCNC(=O)CC[C@]1(C)[C@H]2CC[C@@H]3[C@@H]([C@@](C)(O)CCC=C(C)C)CC[C@@]3(C)[C@]2(C)CC[C@H]1C(=C)C	16.3% [100 µM]	51.5% [100 µM]	75.7% [100 µM]	51.5% [100 µM]	33.7% [100 µM]	-25.5% [100 µM] (active)	-73.1% [100 µM] (active)	37.7% [100 µM]	-67.9% [100 µM] (active)	42.7% [100 µM]	52.7% [100 µM]	5.99% [100 µM] (active)	-73.6% [100 µM] (active)	-24.5% [100 µM] (active)	30.6% [100 µM]	-28.8% [100 µM] (active)	49% [100 µM]	-81% [100 µM] (active)	61.5% [100 µM]	53.1% [100 µM]
CC1(C)NCCC[C@]2(C)[C@H]3C=CC4=C5C[C@](C)(CO)CC[C@]5(C)CC[C@@]4(C)[C@]3(C)CC[C@@H]12	-84.9% [100 µM] (active)	-59.1% [100 µM] (active)	-99.7% [100 µM] (active)	-74.5% [100 µM] (active)	-81.6% [100 µM] (active)	-76.4% [100 µM] (active)	-75.6% [100 µM] (active)	-66.5% [100 µM] (active)	-72% [100 µM] (active)	-55.9% [100 µM] (active)	-89.5% [100 µM] (active)	-25.4% [100 µM] (active)	-82.6% [100 µM] (active)	-94% [100 µM] (active)	-70.4% [100 µM] (active)	-69.9% [100 µM] (active)	-90.1% [100 µM] (active)	-93.3% [100 µM] (active)	-80.5% [100 µM] (active)	-82.1% [100 µM] (active)
C#C[C@]1(O)CC[C@H]2[C@@H]3CC=C4c5nc(Nc6ccccn6)sc5CC[C@]4(C)[C@H]3CC[C@@]21C	34.7%	38.1%	35.8%	-10.4% (active)	4.83% (active)	-24.5% (active)	-6.06% (active)	14.5%	-69.6% (active)	35%	17.2%	2.53% (active)	10.9%	-23.1% (active)	-66% (active)	-24% (active)	-72.2% (active)	-64.7% (active)	-54.7% (active)	-35.9% (active)
